Test results as given in the supplement of paper PMC8540655.
A number with no mark means an inactive call.

Test system: Aedes aegypti larvae
Assay: larval motility relative to same well at 0 h (fraction); higher = more motile (less active compound), active = 0.4 or less
Conditions: 10 µM
Procedure, shortened: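 Larvae (Aedes aegypti, hatched in pond salt solution with yeast at 25 °C and taken 18–24 h later) were plated at about 10 per 100 µL well. Compounds at 10 µM in 1% v/v DMSO were imaged with INVAPP at 0, 2 and 24 h, alongside solvent and larvicide controls on each plate. Reported relative motility is each well's score over its own starting score, as a median of three independent larval batches.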

SMILES | larval motility (2 h) | larval motility (24 h)
Cc1cc(NS(=O)(=O)c2ccc(-c3ccc(F)cc3F)cc2)no1 | 0.769 | 0.77
O=C(O)c1cc(-c2ccc(Br)cc2)nc2ccc(Cl)cc12 | 1.05 | 0.76
CCN(CC)CCCC(C)Nc1ccnc2cc(Cl)ccc12 (stereo not drawn) | 0.715 | 0.484
O=C(NC(=O)N1CCCc2ccccc21)c1cccc(Cl)c1 | 0.838 | 1.04
C(=C\c1nc2ccccc2[nH]1)/c1ccc2c(c1)OCO2 | 0.765 | 1.01
NCC(=O)Nc1ccc(-n2nc(C(F)(F)F)cc2-c2ccc3c(ccc4ccccc43)c2)cc1 | 0.799 | 1.81
O=C(NO)C1(CS(=O)(=O)c2ccc(Oc3ccc(Cl)cc3)cc2)CCOCC1 | 0.471 | 1.04
O=C(Nc1nnc(-c2ccc(Cl)cc2)o1)c1ccc(F)cc1 | 1.18 | 0.816
c1ccc(-c2nnc3c4ccccc4c(N4CCNCC4)nn23)cc1 | 0.808 | 1.34
CCOC(=O)/C=C/[C@H](C[C@@H]1CCNC1=O)NC(=O)[C@@H](CC(=O)[C@@H](NC(=O)c1cc(C)on1)C(C)C)Cc1ccc(F)cc1 | 1.26 | 1.09
O=C1NC(=S)N/C1=C\c1cc(Br)cc(Br)c1O | 0.761 | 0.843
CN(C)CCCNC(=O)c1ccc(-c2cc(O)c3ncccc3c2)cc1 | 0.79 | 0.683
CN(Cc1ccc(C(C)(C)C)cc1)Cc1cccc2ccccc12 | 0.508 | 0.64
C=CCc1cc(Cc2cnc(N)nc2N)cc(OC)c1O | 1.05 | 1.18
CC(Cc1ccccc1)C(=O)Nc1ccc(Cl)cc1C(=O)O (stereo not drawn) | 1.32 | 1.05
Cc1c(N)cccc1Cn1ccc(OCCc2cccs2)cc1=O | 0.953 | 0.875
O=S(=O)(Nc1ccc(O)cc1)c1cccc2cccnc12 | 1.06 | 0.629
C=C[C@]1(C)C[C@@H](OC(=O)CS[C@@H]2C[C@H]3CC[C@@H](C2)N3C)[C@]2(C)[C@H](C)CC[C@]3(CCC(=O)[C@H]32)[C@@H](C)[C@@H]1O | 0.606 | 0.545
O=c1cc(Nc2ccc3ccccc3c2)[nH]c(=O)[nH]1 | 0.528 | 0.778
Cc1ccc(NC(=O)c2ccc(CN3CCN(C)CC3)cc2)cc1Nc1nccc(-c2cccnc2)n1 | 0.64 | 0.702
Cc1c(F)cccc1NC(=O)Nc1ccc(Cl)c(S(=O)(=O)[C@H]2CCCNC2)c1O | 0.645 | 0.669
Cc1cc(Nc2ccc(F)cc2)nc(SCc2nc3ccccc3[nH]2)n1 | 0.661 | 0.622
CC[C@H](NC(=O)[C@H](C)NC)C(=O)N1C[C@@H](O)C[C@H]1Cc1c(-c2[nH]c3cc(F)ccc3c2C[C@@H]2C[C@H](O)CN2C(=O)[C@H](CC)NC(=O)[C@H](C)NC)[nH]c2cc(F)ccc12 | 0.407 | 0.89
O=c1nc(N2CCN(CC3CCCCC3)CC2)sc2c([N+](=O)[O-])cc(C(F)(F)F)cc12 | 0.712 | 1.04
